Here are results for 40 compounds from PubChem BioAssay.

The source made the active and inactive calls. The rule behind the calls is not given here. Where a SMILES comes first, the peptide text is derived from it. The star is where a group is joined. Boc = CC(C)(C)OC(=O)*

The target in this test is Pantothenate synthetase (Mycobacterium tuberculosis (strain ATCC 25618 / H37Rv)) (UniProt P9WIL5). Kind of test: Coupled enzyme confirmation of inhibitors against recombinant Mtb PanC (AID 375).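 Note: 0% = full reaction with vehicle and 100% = no enzyme background.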 As to conditions: coupled enzyme assay; at 10 µM, active compounds read high.
Pantothenate synthetase (Mycobacterium tuberculosis (strain ATCC 25618 / H37Rv)), sequence (P9WIL5 whole entry, looked up): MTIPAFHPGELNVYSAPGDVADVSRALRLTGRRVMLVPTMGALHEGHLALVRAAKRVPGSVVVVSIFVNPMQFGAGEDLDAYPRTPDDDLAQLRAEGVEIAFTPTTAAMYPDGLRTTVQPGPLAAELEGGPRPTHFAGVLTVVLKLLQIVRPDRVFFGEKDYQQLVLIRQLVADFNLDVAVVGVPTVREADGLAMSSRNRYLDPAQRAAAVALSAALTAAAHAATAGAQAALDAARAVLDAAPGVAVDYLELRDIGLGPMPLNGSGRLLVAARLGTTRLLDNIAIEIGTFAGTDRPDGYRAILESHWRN
As for `COc1nnc(-c2ccc(C)c(S(=O)(=O)NCCO)c2)c2ccccc12`, the inhibition (commonly how much of the control response was suppressed) was 3% (inactive).
For the compound `COC(=O)c1ccc(-c2sc3nc(N4CCOCC4)c4c(c3c2N)CCCC4)o1`, the inhibition was 0% (inactive).
As for `CCOc1ccc(NC(=O)CSc2nnc(Cc3cccn3C)n2-c2ccc(OC)cc2)cc1`, the inhibition was 1% (inactive).
Then `CC(=O)N=c1sc(S(N)(=O)=O)nn1C`, with 0% (inactive); and `COc1ccc2c(c1)CCc1cc(C(=O)N3CCN(c4ccc(N5CCOCC5)nn4)CC3)sc1-2`, with 2% (inactive).
In the case of `CC1=C(c2ccc(Cl)cc2)[N+](=O)C(C)(C)N1[O-]`, the inhibition was 0% (inactive).
`COc1cc(OC)cc(OCC(O)Cn2cnc(-c3ccccc3)c2)c1` (stereo not given): the inhibition is 0% (inactive).
Consider `CCOC(=O)Nc1c(C(=O)OC)[nH]c2cccc(OC)c12`, for which the inhibition is 0% (inactive).
On to `CC(NC(=O)OC(C)(C)C)C(=O)N1CCCC1C(=O)NC(Cc1ccccc1)C(N)=O` (stereo not drawn) (Boc-Ala-Pro-Phe-NH2; configuration not given here), for which the inhibition is 7% (inactive).
For `CN(Cc1ccco1)C(=O)Cn1c(=O)oc2cc(S(=O)(=O)NCc3ccccc3)ccc21`, the inhibition is 0% (inactive).
With `Nc1nnc(SCCOc2ccccc2)s1` the figure was 3% (inactive); with `O=C(NCCc1ccccc1)C1CCCN(S(=O)(=O)c2cccs2)C1` (stereo not given), 9% (inactive); with `c1ccc(Oc2ccc(-n3cnnn3)cc2)cc1`, 3% (inactive).
With `O=S(=O)(NC1CCCC1)c1ccccc1Cl`, the inhibition is 0% (inactive).
`C=CCn1c(SCC(=O)Nc2ccc3c(c2)OCO3)nc2ccccc2c1=O`: the inhibition was 2% (inactive).
With `CC1=C(C)CC2C(=O)N(c3cccc4ccccc34)C(=O)C2C1` (stereo not given), the inhibition is 0% (inactive).
For `COc1cccc(/C=N/n2cnnc2)c1OCc1ccccc1`, the inhibition is 0% (inactive).
For the compound `O=C(Cc1ccsc1-c1ccccc1)NO`, the inhibition is 0% (inactive).
Turning to `CCOC(=O)CNC(=O)CSc1ncnc2c1cnn2-c1ccccc1`, the inhibition is 0% (inactive).
For `Cc1c(C(=O)NC2CC2)oc2ccc(S(=O)(=O)N3CCCCCC3)cc12`, the inhibition was 0% (inactive).
In the case of `CSc1nc2ccccc2c(=O)n1N`, the inhibition was 0% (inactive).
`CC(C(=O)Nc1ccccc1-c1ccccc1)N1CCN(C(=O)c2ccco2)CC1` (stereo not given): the inhibition is 0% (inactive).
With `COc1ccc(Cn2c(C)nc3c(c2=O)c2nc4ccccc4nc2n3Cc2ccco2)cc1` the figure was 9% (inactive); with `COc1ccccc1N1CCN(C(=O)c2ccc(CS(=O)(=O)c3ccccc3OC)o2)CC1`, 8% (inactive); with `Cc1cc(S(=O)(=O)N(Cc2ccccc2)Cc2ccc(N(C)C)cc2)ccc1-n1cnnn1`, 0% (inactive).
With `CC(C)(CSc1nncn1N)NS(=O)(=O)c1ccc(Cl)cc1`, the inhibition is 0% (inactive).
As for `O=C(NCN1CCCCC1)c1cnccn1`, the inhibition is 0% (inactive).
As to `COC(=O)CSc1nc2ncc(Cl)cc2[nH]1`, the inhibition was 1% (inactive).
Then `CCCCn1nnnc1SCC(=O)N1CCN(C(=O)c2ccco2)CC1`, with 0% (inactive); and `CC(C)CNC(=O)c1ccccc1NC(=O)c1ccc(CN2CCOCC2)cc1`, with 3% (inactive); and `CCOc1ccc(N(CC(=O)NC2CCCCC2)S(=O)(=O)c2c(C)noc2C)cc1`, with 0% (inactive).
With `O=C(CCCCCn1c(SCc2ccncc2)nc2ccccc2c1=O)NCc1ccco1` the figure was 0% (inactive); with `COc1ccc(OCc2cccc(C(=O)O)c2)cc1`, 0% (inactive); with `C=CCSc1nc2c(c(=O)[nH]c(=O)n2C)n1C(C)C`, 0% (inactive).
Then `COc1cccc(-c2cc(C(=O)N3CCCc4ccccc43)no2)c1`, with 0% (inactive).
On to `Cc1ccnc(NC(=O)Nc2ccc(F)cc2)c1`, for which the inhibition is 0% (inactive).
Consider `COC(=O)CN1C(=O)CC(C)(C)S(=O)c2ccccc21` (stereo not given), for which the inhibition is 0% (inactive).
As to `CC(C)C(=O)Nc1ccc(C(=O)NCc2cccnc2)cc1`, the inhibition is 0% (inactive).
As to `Cc1nc2sc(C(c3ccccc3)N3CCN(c4ccccc4F)CC3)c(O)n2n1` (stereo not given), the inhibition is 0% (inactive).
In the case of `Cc1nc(-c2cnn(-c3ccccc3)c2)c2cc(C)oc2n1`, the inhibition is 2% (inactive).
